Reference: ChEMBL document CHEMBL4513216, “Probing the Open Global Health Chemical Diversity Library for Multistage-Active Starting Points for Next-Generation Antimalarials” (ACS Infect Dis, 2020)
Out of some 69,000 compounds screened, about 8,600 (12%) showed an effect of 50% or more. The full list was thinned out, with strong results kept by preference.

These molecules were tested on Plasmodium berghei (assay: Screen against P. berghei liver stage (PbLuc), transformed with Luciferase, at 10uM). Conditions: tested at 10 uM.
Assay type: functional, HepG2

Compound | INHIBITION [%]
Cc1ccc(C(=O)NCc2ccccc2S(=O)(=O)N(C)CCO)cc1F | -27.8
CC(Cn1cccn1)NC(=O)CCC(=O)c1cccs1 (stereo not drawn) | -13.5
CCN(CCn1c(=O)oc2ccccc21)CC1CCOCC1 | 64.9
Cc1cccc(CN2CCC3(CC2)NC(=O)C[C@H]3c2cnn(C)c2)n1 | 1.61
Clc1ccccc1CCN1CCN(c2ccc3nncn3n2)CC1 | 72.8
Cc1cccn2c(CNC(C)CO)cnc12 (stereo not drawn) | 24.7
CC(C)c1noc(CCC(=O)NC(C)c2nnc3n2CCCCC3)n1 (stereo not drawn) | 11.8
CC(Cn1cccn1)n1cnc2cccc(Cl)c2c1=O (stereo not drawn) | 36.6
Cc1nn(C)c2nc(N(Cc3ccccn3)CC3CCCO3)sc12 (stereo not drawn) | 3.17
Cc1c(S(=O)(=O)N2CCCCC2c2nnc(-c3cccs3)o2)cnn1C (stereo not drawn) | -11.28
COc1cc(-c2n[nH]c(CN)n2)cc(OC)c1OC | -9.21
Cc1occc1C(=O)NC1CCN(C(=O)Nc2cccnc2)CC1 | 46.3
Cc1cc(C)c(CNC(=O)NCc2ccc3c(c2)CCC3)c(=O)[nH]1 | 30.2
Cc1cnn(CC2CCCN2C(=O)c2ccc3c(c2)nnn3C)c1 (stereo not drawn) | 23.2
Cc1ccc(N2CC[C@@H]3[C@@H]2CCN3C(=O)Cc2cccs2)nn1 | 31.2
CCOC(=O)c1sc2ccsc2c1CNC(=O)C(C)(C)C#N | 20.6
CCOCCN1CCCC1CS(N)(=O)=O (stereo not drawn) | 61.5
CCC(NC(=O)C1CCN(S(C)(=O)=O)CC1)c1ccc(OC)c(OC)c1 (stereo not drawn) | -6.53
O=c1cc(-c2ccccc2)nc2n1CCCCC2 | 49

Compound | INHIBITION [%]
COc1ccc(-c2cc(CN)ccc2F)c(OC)c1OC | 30.9
CC(C)c1nnc2n1CCN(C(=O)c1cccc(S(C)(=O)=O)c1)C2 | 45.7
COCC(=O)N1CCCC2(CCN(c3ccccc3)C2=O)C1 (stereo not drawn) | 71.9
Cc1cc(C(=O)N2CCCC(c3nccn3C)C2)cc(S(N)(=O)=O)c1C (stereo not drawn) | -2.98
CCCn1ncc2c(C(=O)Nc3cnn(CC)c3C)cc(C3CC3)nc21 | -9.98
CCC1c2cccn2CCN1C(=O)c1ccno1 (stereo not drawn) | -48.4
O=C(c1ccncc1F)N1CC[C@@H]2OC(COCC3CC3)CC[C@@H]21 (stereo partly drawn) | 14.5
CC(=O)NCCc1ccc(S(=O)(=O)Nc2cc(F)ccc2C)s1 | -12.2
CCn1cc(NC(=O)C2CCN(CC(=O)NC(C)(C)CC)CC2)cn1 | 10
O=C(O)c1cn(CC2CCCN(c3cnc4ccccc4n3)C2)nn1 (stereo not drawn) | 6.24
CN(C)S(=O)(=O)N1CC[C@]2(C[C@@H](OCc3ccccn3)CO2)C1 | 39.4
O=C(c1cnc(-c2ccccn2)s1)N1CCCC1Cn1cccn1 (stereo not drawn) | -9.19
COCCn1cc2c(n1)C(CNCc1ccc(F)cc1)OCC2 (stereo not drawn) | 13.5
CCNC(=O)[C@@H]1C[C@H](N)CN1Cc1ccc(-c2cc[nH]n2)o1 | 61.9
Cc1cccc(NC2CCN(C(=O)Nc3ccccn3)CC2)n1 | 28.8
O=C(CC1CC1)N1CCO[C@H]2[C@H](OCCCn3cccn3)CC[C@@H]21 | 55
COc1ncccc1CN1C[C@H]2CCN(c3ncccn3)C[C@H]2C1 | 56.4
CN(C)c1cc(CNC(=O)c2cn(-c3ccc(F)cc3)nn2)ccn1 | 70.6
Cc1noc(C2CCN(C(=O)c3cccs3)CC2)n1 | 21
